{"source": "PubChem BioAssay AID1878", "about": "(Sanford-Burnham Center for Chemical Genomics, 2009)", "note": "About 200 (20%) of roughly 1,000 compounds were called active. Not all results are given here. Entries with a potency or affinity are not part of this list. Unmarked numbers belong to inactive results. Cut-off read from the data, not from the text of the source: active = inhibition above about 55%; inactive = the rest."}
{"molecular_target": "Dual specificity protein phosphatase 3 (Homo sapiens) (UniProt P51452)", "sequence (P51452 whole entry, looked up)": "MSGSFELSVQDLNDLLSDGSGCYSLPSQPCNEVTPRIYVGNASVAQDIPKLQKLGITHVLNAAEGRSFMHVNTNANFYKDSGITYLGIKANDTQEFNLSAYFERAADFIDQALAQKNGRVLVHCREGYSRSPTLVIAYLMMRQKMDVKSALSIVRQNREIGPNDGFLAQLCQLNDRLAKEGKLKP", "experiment": "VHR1 phosphatase inhibitors, biochemical (AID 1878)", "details": "recombinant VHR phosphatase, fluorogenic substrate; at 13.3 µM; stronger effect = higher value"}
{"smiles": "Cc1cc(NC(=O)CCSc2ccc(Cl)cc2)no1", "inhibition": "2.1%"}
{"smiles": "O=C(NCc1ccc(Cl)cc1)Nc1ccc(F)cc1", "inhibition": "0.7%"}
{"smiles": "COc1ccc(CC(=O)Nc2cccc3c2CCCC3)cc1", "inhibition": "-12.1%"}
{"smiles": "O=C(O)CN1C(=O)/C(=C2\\C(=O)N(Cc3ccccc3Cl)c3ccccc32)SC1=S", "inhibition": "96.7% (active)"}
{"smiles": "CCNC(=O)c1cc(Br)ccc1Cl", "inhibition": "-8.7%"}
{"smiles": "Cc1ccc(NC(=O)CCC(=O)c2ccc(Br)cc2)cc1", "inhibition": "8.7%"}
{"smiles": "Cc1cc(-n2c(SCC(=O)NCCC3=CCCCC3)nc3n[nH]c(C)c3c2=N)ccc1Cl", "inhibition": "15.1%"}
{"smiles": "COc1cc(NC(=O)CSc2ncnc3sc4c(c23)CCCC4)c(C(=O)O)cc1OC", "inhibition": "55.5% (active)"}
{"smiles": "CN(CC1CCCN(CCc2ccc(F)cc2)C1)C(=O)CCC(N)=O", "note": "(stereo not drawn)", "inhibition": "-4.8%"}
{"smiles": "O=C(NCc1ccccc1Cl)C1CCC(CNc2nc(=S)[nH]c3ccccc23)CC1", "note": "(stereo not drawn)", "inhibition": "-7%"}
{"smiles": "COc1cc(CN2CCC(n3nccc3NC(=O)C3CCOC3)CC2)ccc1F", "note": "(stereo not drawn)", "inhibition": "-5.3%"}
{"smiles": "O=C(COc1ccc2c(-c3ccccc3)cc(=O)oc2c1)Nc1cccnc1", "inhibition": "92.7% (active)"}
{"smiles": "CCN(CC)C(=O)Cn1cc(C(=O)C(=O)NCCCN2CCCCC2)c2ccccc21", "inhibition": "1.8%"}
{"smiles": "Cc1ccc(Cn2c(N3CCNCC3)nc3c2c(=O)[nH]c(=O)n3C)cc1", "inhibition": "3.7%"}
{"smiles": "N#Cc1ccc(OS(=O)(=O)c2ccc(-c3ccon3)s2)cc1", "inhibition": "1.6%"}
{"smiles": "CCC1CCCCN1CCCNC(=O)c1ccc(CS(=O)(=O)c2ccccc2C)o1", "note": "(stereo not drawn)", "inhibition": "-7.8%"}
{"smiles": "COc1ccc(-c2nn(CCC#N)cc2C(=O)Nc2ccccc2Cl)cc1", "inhibition": "2.2%"}
{"smiles": "CCCN1CCC(NC(=O)CC2C(=O)NCCN2Cc2ccccc2C)CC1", "note": "(stereo not drawn)", "inhibition": "-11.6%"}
{"smiles": "O=C(CSc1nc2ccccc2[nH]1)NCCN1CCCCC1", "inhibition": "-5.4%"}
{"smiles": "Fc1ccccc1/C=N/n1c(C2CCCCC2)n[nH]c1=S", "inhibition": "7.2%"}
{"smiles": "O=C(Nc1ccccc1F)N1CCc2ccccc2C1", "inhibition": "-0.6%"}
{"smiles": "Nc1nc(-c2cc(O)ccc2[N+](=O)[O-])cc(-c2ccccc2)c1[N+](=O)[O-]", "inhibition": "80.5% (active)"}
{"smiles": "CCOC(=O)C1=C(N)Oc2ccc3ccccc3c2C1c1cccc(O)c1", "note": "(stereo not drawn)", "inhibition": "-5.7%"}
{"smiles": "COc1cc(OC)c(NC2=CC(=O)C(=O)c3ccccc32)cc1Cl", "inhibition": "6.7%"}
{"smiles": "Cc1ccc(CC(=O)NC2CCN(C)CC2)cc1", "inhibition": "21.9%"}
{"smiles": "C=CCn1c(=O)c2c(nc3n2CCCN3Cc2ccccc2)n(C)c1=O", "inhibition": "-4%"}
{"smiles": "Cc1ccccc1NC(=O)CN1C(=O)S/C(=C\\c2ccc(-c3cc(C(=O)O)ccc3C)o2)C1=O", "inhibition": "67.4% (active)"}
{"smiles": "CC(C)=C(NC(=O)c1ccccc1)C(=O)NCCc1nc2ccccc2[nH]1", "inhibition": "26.9%"}
{"smiles": "CCCCn1c(N)c(N(CCOC)C(=O)c2cc(S(=O)(=O)N3CCCCC3)ccc2Cl)c(=O)[nH]c1=O", "inhibition": "-7.9%"}
{"smiles": "COC(=O)[C@@]1(Cc2ccc(F)cc2)[C@H]2c3cc(C(=O)N4CCCC4)n(CCc4ccccn4)c3C[C@H]2CN1C(=O)c1ccccc1", "inhibition": "-0.9%"}
{"smiles": "O=c1c2c3nc4ccccc4nc3n(-c3ccc4c(c3)OCCO4)c2ncn1C1CCCC1", "inhibition": "96.5% (active)"}
{"smiles": "Cc1ccc(S(=O)(=O)/C(C#N)=C/c2c(N3CCOCC3)nc3c(C)cccn3c2=O)cc1", "inhibition": "3%"}
{"smiles": "CCn1c(SCC(=O)N2CCOCC2)nc2c(c1=O)SC(C)C2", "note": "(stereo not drawn)", "inhibition": "-2.5%"}
{"smiles": "CN(C)C(=O)/C(=C/c1ccc(-c2cccc([N+](=O)[O-])c2)o1)NC(=O)c1ccccc1", "inhibition": "1.2%"}
{"smiles": "CCOc1cc2[nH]c(=S)n(Cc3ccc(C(=O)NCCN(CC)CC)cc3)c(=O)c2cc1OCC", "inhibition": "-9.2%"}
{"smiles": "CN(C(=O)c1ccc(COc2ccccc2Cl)o1)c1ccccc1", "inhibition": "15%"}
{"smiles": "O=C(N/N=C/c1cccc([N+](=O)[O-])c1)c1cc2c(ccc3ccccc32)o1", "inhibition": "98% (active)"}
{"smiles": "O=C(c1ccc(CS(=O)c2ccccc2Cl)o1)N1CCN(c2ccccc2)CC1", "note": "(stereo not drawn)", "inhibition": "2.8%"}
{"smiles": "O=C(Cn1ccnc1)c1ccc(Cl)cc1", "inhibition": "14.8%"}
{"smiles": "CCOCCCNC(=O)C1CC(=O)N(CCc2ccccc2)C1", "note": "(stereo not drawn)", "inhibition": "15%"}
{"smiles": "COc1cc(/C=C(\\C#N)C(=O)Nc2ccc(C(=O)O)cc2)ccc1OC(=O)c1cccc(F)c1", "inhibition": "67.8% (active)"}
{"smiles": "COc1ccc(N2CCN(c3ncnc4scc(-c5ccccc5)c34)CC2)cc1", "inhibition": "16.6%"}
{"smiles": "O=C(CCC(=O)c1ccc(Cl)cc1)NCc1ccccc1", "inhibition": "3.5%"}
{"smiles": "COc1ccc(NC(=O)c2cc3ccc4c5ccccc5[nH]c4c3cc2O)cc1", "inhibition": "19.8%"}
{"smiles": "Cn1nc([N+](=O)[O-])c2c(-c3nc4ccccc4s3)c(N)n(C3CCCCC3)c2c1=O", "inhibition": "97.9% (active)"}
{"smiles": "CC(=O)N1c2ccc(S(=O)(=O)N(C)CC(=O)Nc3cccc(C)c3)cc2CC1C", "note": "(stereo not drawn)", "inhibition": "-2.3%"}
{"smiles": "O=C(Nc1cccc2ncccc12)c1ccccc1F", "inhibition": "-0.8%"}
{"smiles": "c1cc(-c2nnc3sc(C4CCCCC4)nn23)ccn1", "inhibition": "-3.4%"}
{"smiles": "O=P(Cc1ccccc1)(c1ccccc1)c1ccccc1", "inhibition": "6.2%"}
{"smiles": "Cc1cc(NC(=O)CCCN2C(=O)/C(=C\\c3cccs3)SC2=S)no1", "inhibition": "-12%"}
{"smiles": "CC1=C(C(=O)OCC2CCCCC2)C(c2ccc(F)cc2)NC(=O)N1", "note": "(stereo not drawn)", "inhibition": "-8.4%"}
{"smiles": "COC(=O)C1(CO)NC(c2ccc(C)cc2)C2C(=O)N(c3ccccc3)C(=O)C21", "note": "(stereo not drawn)", "inhibition": "-3.3%"}
{"smiles": "CC(C)/C=C/CN1CCCC(N2CCN(c3cccc(Cl)c3)CC2)C1", "note": "(stereo not drawn)", "inhibition": "-15%"}
{"smiles": "CCC(C)Nc1nc2ccccc2n2c(C)nnc12", "note": "(stereo not drawn)", "inhibition": "26.9%"}
{"smiles": "CS(=O)(=O)C1=NSC2=NC(=O)/C(=C\\c3cccn3-c3ccc(Cl)cc3)C(=N)N21", "inhibition": "86.4% (active)"}
{"smiles": "O=c1[nH]c2ccccc2nc1/C=C/c1ccc(Cl)cc1", "inhibition": "14.9%"}
{"smiles": "CN1C(C)(C)CC(NC(=O)c2ccco2)CC1(C)C", "inhibition": "-4.7%"}
{"smiles": "CC(=O)c1ccc(OCC(=O)N2CCCC(Nc3ccc(C)c(C)c3)C2)cc1", "note": "(stereo not drawn)", "inhibition": "3.2%"}
{"smiles": "O=C(NCCCN1CCCCC1)c1ccc(CS(=O)c2ccc(Cl)cc2)o1", "note": "(stereo not drawn)", "inhibition": "-3.5%"}
{"smiles": "Cc1ccc(NC(=O)NCCN2CCCCC2)cc1C", "inhibition": "-2%"}
{"smiles": "Cc1ccc(Oc2coc3cc(O)ccc3c2=O)cc1", "inhibition": "1%"}
{"smiles": "COc1cccc(-c2coc3cc4oc(=O)c(CCC(=O)O)c(C)c4cc23)c1", "inhibition": "-0.1%"}
{"smiles": "COc1ccc(C(=O)/C=C2/C(=O)Nc3ccccc32)cc1OC", "inhibition": "13.2%"}
{"smiles": "COc1ccc(C(=O)OC2CC[C@@]3(C)C4CCC5[C@]6(O)CC(O)[C@@]7(O)C(CN8CC(C)CCC8[C@@]7(C)O)[C@]6(O)C[C@@]53O[C@]24O)cc1OC", "note": "(stereo partly drawn)", "inhibition": "-10.1%"}
{"smiles": "O=C(NCc1ccc(F)cc1)C(=O)c1cn(CC(=O)N2CCCC2)c2ccccc12", "inhibition": "-3%"}
{"smiles": "O=C(O)c1ccc(NC(=S)NC(=O)C(c2ccccc2)c2ccccc2)cc1", "inhibition": "-6.3%"}
{"smiles": "CCC1CCCCN1CCCNC(=O)CNC(=O)c1nn(-c2ccc(OC)c(Cl)c2)c(=O)c2ccccc12", "note": "(stereo not drawn)", "inhibition": "-5.3%"}
{"smiles": "Cc1ccc(NC(=O)CN2C(=O)S/C(=C\\c3ccc(-c4cccc(C(=O)O)c4C)o3)C2=O)cc1", "inhibition": "97.5% (active)"}
{"smiles": "Cc1ccc(-c2nn3c(C)nnc3s2)cc1NC(=O)c1ccc(-c2ccc(Cl)cc2Cl)o1", "inhibition": "99.7% (active)"}
{"smiles": "O=C1CN(c2ccc(F)cc2)C(=S)N1c1ccccc1", "inhibition": "4.8%"}
{"smiles": "CCCCn1nc(NC(=O)CC(C)C)c2cc3cc(OC)ccc3nc21", "inhibition": "2.1%"}
{"smiles": "COc1ccc(NC2CCCN(C(=O)CCN3CCOCC3)C2)cc1", "note": "(stereo not drawn)", "inhibition": "2.8%"}
{"smiles": "O=C(Nc1ccc(Br)cc1F)c1ccc2nsnc2c1", "inhibition": "0.8%"}
{"smiles": "CC1CC(C)CN(CCCNC(=O)c2ccc(CNS(=O)(=O)c3ccc(F)cc3)cc2)C1", "note": "(stereo not drawn)", "inhibition": "2.4%"}
{"smiles": "COc1ccc(Br)cc1S(=O)(=O)N1CCCc2ccccc21", "inhibition": "-6.5%"}
{"smiles": "CCOc1cc(/C=C(/C#N)C(=O)Nc2ccc(OC)cc2)ccc1OCc1ccc(C(=O)O)cc1", "inhibition": "90.9% (active)"}
{"smiles": "CCCCNC(=O)NNC(=O)C1CC1(c1ccccc1)c1ccccc1", "note": "(stereo not drawn)", "inhibition": "9.1%"}
{"smiles": "C/C(=N\\NC(=O)c1nnn(-c2nonc2N)c1C)c1ccc(OCc2ccccc2)cc1", "inhibition": "8.6%"}
{"smiles": "CCN1CCN(CCCNC(=O)CNC(=O)c2nn(-c3ccc(OC)cc3OC)c(=O)c3ccccc23)CC1", "inhibition": "38.3%"}
{"smiles": "COc1cc(OC)cc(C(=O)NN(CCC#N)C2=NS(=O)(=O)c3ccccc32)c1", "inhibition": "15.9%"}
{"smiles": "Cc1nc(C)c(C(=O)Nc2cccc(C)c2C)s1", "inhibition": "32.5%"}
{"smiles": "COc1cccc(NC(=O)CN(C)S(=O)(=O)c2ccc3[nH]c(=O)oc3c2)c1", "inhibition": "9%"}
{"smiles": "O=c1oc(-c2ccccc2Cl)nc2ccsc12", "inhibition": "5.6%"}
{"smiles": "Cc1nc2sccn2c(=O)c1S(=O)(=O)Nc1ccc(N2CCN(S(C)(=O)=O)CC2)cc1", "inhibition": "-12.5%"}
{"smiles": "O=c1c2cnn(-c3ccc(F)cc3)c2ncn1Cc1cccnc1", "inhibition": "-6.2%"}
{"smiles": "COc1ccc(NC(=O)c2cn(CCC#N)nc2-c2ccc(OC)c(OC)c2)cc1", "inhibition": "-8.4%"}
{"smiles": "CCOc1ccc(CNC(=O)c2cccc(NC(=O)C3=C(C)OCCS3)c2)cc1", "inhibition": "5.4%"}
{"smiles": "COC(=O)c1ccccc1NC(=O)c1cc2ccccc2o1", "inhibition": "12.8%"}
{"smiles": "CCCCNC(=O)CCc1c(C)nc2c(c(C)nn2-c2ccccc2)c1C", "inhibition": "-6.7%"}
{"smiles": "COC(=O)c1ccc(NS(=O)(=O)c2ccc3c(c2)n(C)c(=O)n3C)cc1", "inhibition": "-7.8%"}
{"smiles": "COc1ccc(CNCC(O)(c2ccccc2)c2ccc(F)cc2)cc1OC", "note": "(stereo not drawn)", "inhibition": "13%"}
{"smiles": "CCOc1ccc(-c2cc(C(=O)NCCCN3CCCC3)c3ccccc3n2)cc1", "inhibition": "-16.4%"}
{"smiles": "Cc1cc(=O)oc2c3c(cc(OCC(=O)NCC(=O)N[C@H](C(=O)O)C(C)C)c12)OC(C)(C)CC3", "inhibition": "9.6%"}
